Some test systems named below: MAP3K15; MAP3K1; MAP3K2; MAP3K3; MAP3K4; MAP4K2; MAP4K3; MAP4K4; MAP4K5; MAPKAPK2; MAPKAPK5; MARK1; MARK2; MARK3; MARK4; MAST1.
What all share (conditions): concentration: 1 μM, replicates: in singlicate; n = 1
Another experiment has as its system T1, MEK1.
T1 construct: gene MAP2K1

The subject of a further experiment is T2, MEK2.
T2 construct: gene MAP2K2

In the next experiment the test system is T3, MEK3.
T3 construct: gene MAP2K3

Another experiment has as its system T4, MEK4.
T4 construct: gene MAP2K4

Results on nine compounds are retold here after PMC5540273 (PLoS ONE, 2017).
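Also: KINOMEscan kinase panel screen.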

Consider `CCCCc1nn2ncccc2c1-c1ccnc(Nc2ccc(N3CCN(C)CC3)cc2)n1` [GW684941], for which the “%Inh” value was 9% in the experiment with MAP3K15; 16% in the experiment with MAP3K1; 37% with MAP3K2; 49% in the experiment with MAP3K3; 40% in the experiment on MAP3K4; 0% in the experiment on MAP4K2. The “%Inh” value in the experiment with MAP4K3 turned out to be 12%; in the experiment on MAP4K4 it was 0%; in the experiment with MAP4K5 it was 21%; in the experiment with MAPKAPK2 it was 0%; in the experiment with MAPKAPK5, 0%; in the experiment with MARK1, 0%. The “%Inh” value was determined as 0% in the experiment with MARK2; 32% in the experiment with MARK3; 0% in the experiment with MARK4; 31% in the experiment with MAST1; 0% with MEK1; 0% in the experiment with MEK2. Moreover, the “%Inh” value with MEK3 is 0%; with MEK4 it was 32%.

Take `O=C(Nc1ccccc1F)NC1CCN(c2ccnc(Nc3ccc(F)cc3)n2)CC1` [GSK1379800]: the “%Inh” value in the experiment on MAP3K15 is listed as 0%; with MAP3K1, 13%; in the experiment with MAP3K2, 0%; in the experiment with MAP3K3 it was 0%; in the experiment on MAP3K4 it was 0%; in the experiment on MAP4K2 it was 0%. Further, the “%Inh” value was 0% in the experiment on MAP4K3; 0% in the experiment with MAP4K4; 0% in the experiment with MAP4K5; 6% in the experiment with MAPKAPK2; 0% in the experiment with MAPKAPK5; 0% with MARK1. For the same compound, the “%Inh” value in the experiment on MARK2 is on record as 0%; with MARK3, 0%; with MARK4, 2%; in the experiment on MAST1 it was 0%; in the experiment with MEK1, 0%; in the experiment with MEK2, 0%. For the same compound, the “%Inh” value was found to be 0% in the experiment on MEK3 and 4% in the experiment on MEK4.

`COc1cc(Nc2nccc(N3CCC(NC(=O)Nc4cccc(C(C)=O)c4)C3)n2)cc(OC)c1OC` (stereo not drawn) [GSK1379753]: the “%Inh” value stood at 0% with MAP3K15; 1% in the experiment on MAP3K1; 22% with MAP3K2; 0% in the experiment with MAP3K3; 0% in the experiment with MAP3K4; 8% in the experiment on MAP4K2. For the same compound, the “%Inh” value in the experiment on MAP4K3 turned out to be 0%; with MAP4K4 it was 3%; in the experiment with MAP4K5, 0%; with MAPKAPK2, 0%; in the experiment on MAPKAPK5, 0%; in the experiment with MARK1, 0%. Also, the “%Inh” value in the experiment with MARK2 is reported as 0%; in the experiment with MARK3 it was 0%; in the experiment with MARK4, 6%; in the experiment with MAST1, 0%; with MEK1 it was 0%; with MEK2, 0%. The “%Inh” value was 0% in the experiment with MEK3 and 55% in the experiment on MEK4.

As for `Cn1cc(-c2[nH]c3cc(NC(=O)[C@H](N)C4CCCCC4)cc4c3c2C=NNC4=O)cn1`, the “%Inh” value in the experiment on MAP3K15 was found to be 52%; in the experiment on MAP3K1, 35%; in the experiment with MAP3K2 it was 98.3%; in the experiment with MAP3K3, 94.8%; in the experiment on MAP3K4, 9%; in the experiment with MAP4K2, 97.3%. The “%Inh” value with MAP4K3 worked out at 86%; with MAP4K4 it was 48%; in the experiment with MAP4K5, 52%; in the experiment with MAPKAPK2, 0%; in the experiment on MAPKAPK5 it was 0%; in the experiment on MARK1 it was 83%. In addition, the “%Inh” value in the experiment on MARK2 is 88%; with MARK3 it was 88%; in the experiment on MARK4, 91.8%; with MAST1, 87%; with MEK1 it was 65%; in the experiment with MEK2 it was 67%. Moreover, the results for the “%Inh” value in the experiment with MEK3 and in the experiment with MEK4 were 46% and 14%, respectively.

Turning to `COC(=O)Nc1nc2ccc(Oc3ccc(NC(=O)Nc4cc(C(F)(F)F)ccc4F)cc3)cc2n1C.Cl` [GW692089], the “%Inh” value in the experiment on MAP3K15 turned out to be 0%; with MAP3K1, 2%; in the experiment on MAP3K2, 0%; in the experiment on MAP3K3, 0%; in the experiment with MAP3K4, 0%; with MAP4K2, 0%. Further, the “%Inh” value is given as 0% in the experiment with MAP4K3; 0% with MAP4K4; 0% with MAP4K5; 6% in the experiment with MAPKAPK2; 0% with MAPKAPK5; 0% in the experiment with MARK1. Also, the “%Inh” value in the experiment with MARK2 is 0%; in the experiment on MARK3 it was 0%; with MARK4 it was 2%; in the experiment on MAST1, 23%; in the experiment with MEK1, 0%; with MEK2, 1%. The “%Inh” value in the experiment with MEK3 and in the experiment on MEK4 was 0% in each case.

As to `COc1ccc(CNC(=O)NC2CCN(c3ccnc(Nc4ccc(F)cc4)n3)CC2)cc1` [GSK1379788], the “%Inh” value with MAP3K15 is recorded as 0%; with MAP3K1, 4%; with MAP3K2 it was 0%; with MAP3K3, 0%; in the experiment on MAP3K4, 0%; in the experiment with MAP4K2, 0%. Besides, the “%Inh” value in the experiment with MAP4K3 is 0%; in the experiment with MAP4K4 it was 2%; in the experiment on MAP4K5, 0%; in the experiment with MAPKAPK2, 1%; with MAPKAPK5, 0%; in the experiment with MARK1 it was 0%. Further, the “%Inh” value is on record as 0% in the experiment on MARK2; 0% in the experiment on MARK3; 0% with MARK4; 3% with MAST1; 0% in the experiment with MEK1; 9% in the experiment with MEK2. Further, the “%Inh” value worked out at 0% in the experiment with MEK3 and 45% with MEK4.

With `Nc1n[nH]c2cnc(-c3ccccc3)cc12` [SB-642124], the “%Inh” value with MAP3K15 is listed as 21%; in the experiment on MAP3K1 it was 14%; with MAP3K2, 12%; in the experiment on MAP3K3, 0%; with MAP3K4, 23%; in the experiment with MAP4K2, 31%. The “%Inh” value with MAP4K3 is 3%; with MAP4K4 it was 17%; in the experiment on MAP4K5, 0%; in the experiment on MAPKAPK2, 20%; with MAPKAPK5, 0%; with MARK1 it was 0%. The “%Inh” value in the experiment with MARK2 came to 0%; with MARK3, 0%; with MARK4, 0%; in the experiment on MAST1, 14%; in the experiment with MEK1, 0%; in the experiment on MEK2, 0%. The “%Inh” value in the experiment with MEK3 came to 0%; in the experiment on MEK4, 37%.

As to `Clc1ccc(-c2nn3ncccc3c2-c2ccnc(Nc3ccc4c(c3)OCCO4)n2)cc1` [GW829116], the “%Inh” value turned out to be 0% in the experiment with MAP3K15; 0% in the experiment with MAP3K1; 7% with MAP3K2; 2% with MAP3K3; 0% in the experiment on MAP3K4; 0% in the experiment with MAP4K2. The “%Inh” value came out at 0% in the experiment with MAP4K3; 12% with MAP4K4; 0% in the experiment on MAP4K5; 0% in the experiment on MAPKAPK2; 0% in the experiment with MAPKAPK5; 0% in the experiment with MARK1. For the same compound, the “%Inh” value in the experiment with MARK2 is 0%; in the experiment with MARK3, 20%; in the experiment with MARK4, 0%; in the experiment with MAST1, 0%; in the experiment with MEK1, 6%; with MEK2 it was 27%. Further, the entries for the “%Inh” value in the experiment on MEK3 and with MEK4 were 14% and 1%, respectively.

Take `O=C(Nc1cccc(-c2nn3ncccc3c2-c2ccnc(Nc3ccccc3)n2)c1)c1c(F)cccc1F` [GSK198271]: the “%Inh” value in the experiment with MAP3K15 came to 0%; with MAP3K1, 3%; in the experiment on MAP3K2 it was 35%; in the experiment with MAP3K3, 0%; with MAP3K4, 35%; with MAP4K2 it was 0%. Also, the “%Inh” value in the experiment on MAP4K3 is recorded as 33%; in the experiment on MAP4K4, 33%; in the experiment on MAP4K5, 84%; in the experiment with MAPKAPK2, 24%; with MAPKAPK5 it was 0%; in the experiment with MARK1, 0%. Further, the “%Inh” value is 0% with MARK2; 0% in the experiment on MARK3; 0% in the experiment on MARK4; 0% in the experiment with MAST1; 70% with MEK1; 77% in the experiment with MEK2. Moreover, the “%Inh” value in the experiment on MEK3 is 3%; with MEK4 it was 39%.
